According to PubChem BioAssay (NCATS):
Several values for one entry are separate records, joined by “and”; a condition that tells them apart may be missing. Equal values may be shown once. Results filed as inconclusive are left out. Activity calls are given as the source filed them. The call rests on the fitted dose curve; in most records, active means well fitted inhibition curve with a large enough effect; inconclusive means small, poorly fitted or top-dose-only effect; inactive means flat fitted curve, though single readings scatter.

Assays:
CRL-7250 = normal cell line; test: Cytotoxic Profiling of Annotated Libraries Using Quantitative High-Throughput Screening (AID 1296008); settings: Five cell lines viability, CellTiter-Glo ATP luminescence, 48-72 h; max response: active compounds read low; on max response: on the % scale 0 is the no-effect control and ±100 the full control effect
Procedure, shortened: (§1)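 Cells exposed to compounds for 48 or 72 hr at 37 degrees Celsius. Viability read as ATP-coupled luminescence with CellTiter-Glo after 10 min at room temperature.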

HEK293 = test: as above; settings: Five cell lines viability, CellTiter-Glo ATP luminescence, 48-72 h; max response: active compounds read low
Procedure, shortened: as §1

HaCat [1] = test: as above; settings: Five cell lines viability, CellTiter-Glo ATP luminescence, 48-72 h; max response: active compounds read low
Procedure, shortened: as §1

NIH3T3 = test: as above; settings: Five cell lines viability, CellTiter-Glo ATP luminescence, 48-72 h; max response: active compounds read low
Procedure, shortened: as §1

HACAT [2] = test: qHTS assay to identify novel small-molecules to repurpose for Merkel cell carcinoma treatment (AID 1296009); settings: MCC and control cell lines, CellTiter-Glo viability, 72 h; at 44.8 µM (top of the series) unless noted
Procedure, shortened: (§2)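 Cells were treated for 72 hr at 37 degree celsius with compounds in 8- or 11-point dose response. Viability was read by CellTiter-Glo luminescence, normalized to no-cell (cytotoxicity) and DMSO controls.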

MCC-13 = test: as above; settings: MCC and control cell lines, CellTiter-Glo viability, 72 h; series mostly up to 46 µM
Procedure, shortened: as §2

P93_24 = test: qHTS profiling for inhibitors of Plasmodium falciparum proliferation (AID 504749); settings: P. falciparum in erythrocytes, SYBR Green DNA, 72 h; series mostly up to 28.7 µM
Procedure, shortened: (§3)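 P. falciparum-infected erythrocytes (0.3% parasitemia, 2.5% hematocrit) incubated with compound 72 h at 37 C, 5% CO2. Parasite DNA detected by SYBR Green after lysis, overnight at room temperature; normalised to 0.29 uM artemisinin and DMSO.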

P94_40 = test: as above; settings: P. falciparum in erythrocytes, SYBR Green DNA, 72 h; series mostly up to 28.7 µM
Procedure, shortened: as §3

PAD = test: as above; settings: P. falciparum in erythrocytes, SYBR Green DNA, 72 h; series mostly up to 28.7 µM
Procedure, shortened: as §3

PC15 = test: as above; settings: P. falciparum in erythrocytes, SYBR Green DNA, 72 h; series mostly up to 28.7 µM
Procedure, shortened: as §3

PC26 = test: as above; settings: P. falciparum in erythrocytes, SYBR Green DNA, 72 h; series mostly up to 28.7 µM
Procedure, shortened: as §3

PC49 = test: as above; settings: P. falciparum in erythrocytes, SYBR Green DNA, 72 h; series mostly up to 28.7 µM
Procedure, shortened: as §3

SC27B = test: as above; settings: P. falciparum in erythrocytes, SYBR Green DNA, 72 h; series mostly up to 28.7 µM
Procedure, shortened: as §3

TAB109 = test: as above; settings: P. falciparum in erythrocytes, SYBR Green DNA, 72 h; series mostly up to 28.7 µM
Procedure, shortened: as §3

TAB113 = test: as above; settings: P. falciparum in erythrocytes, SYBR Green DNA, 72 h; series mostly up to 28.7 µM
Procedure, shortened: as §3

TAB165 = test: as above; settings: P. falciparum in erythrocytes, SYBR Green DNA, 72 h; series mostly up to 28.7 µM
Procedure, shortened: as §3

W2 = test: as above; settings: P. falciparum in erythrocytes, SYBR Green DNA, 72 h; series mostly up to 28.7 µM
Procedure, shortened: as §3

KB-3-1 = test: Cytotoxic Profiling of Annotated Libraries Using Quantitative High-Throughput Screening (AID 1296008); settings: Five cell lines viability, CellTiter-Glo ATP luminescence, 48-72 h; max response: active compounds read low; on max response: on the % scale 0 is the no-effect control and ±100 the full control effect
Procedure, shortened: as §1

MCC-26 = test: qHTS assay to identify novel small-molecules to repurpose for Merkel cell carcinoma treatment (AID 1296009); settings: MCC and control cell lines, CellTiter-Glo viability, 72 h; series mostly up to 46 µM
Procedure, shortened: as §2

HEK293T = test: as above; settings: MCC and control cell lines, CellTiter-Glo viability, 72 h; at 44.8 µM (top of the series) unless noted
Procedure, shortened: as §2
Further: nearly all actives have a fitted effect of over 60% in size.
Potency means the concentration at half of the fitted maximal effect.

CCCCCCCC/C=C/C(=O)O
inactive: outcome (CRL-7250) | max response (HEK293) 0.673% | outcome (HaCat [1]) | max response (NIH3T3) 2.83% | outcome (HACAT [2]) | Potency (MCC-13)

c1ccc2sc(SSc3nc4ccccc4s3)nc2c1
inactive: Potency (P93_24) | Potency (P94_40) | Potency (PAD) | Potency (PC15) | Potency (PC26) | Potency (PC49) | Potency (SC27B) | Potency (TAB109) | Potency (TAB113) | Potency (TAB165) | Potency (W2) | max response (CRL-7250) 1.15% | max response (HEK293) 3.28% | max response (HaCat [1]) -2.36% | max response (KB-3-1) 18.6% | max response (NIH3T3) 3.25% | Potency (MCC-13) | Potency (MCC-26)

O=C(CCN1CCN(CCO)CC1)N1c2ccccc2Sc2ccc(C(F)(F)F)cc21
inactive: Potency (PAD) | Potency (SC27B) | Potency (TAB113) | max response (CRL-7250) -6.26% | max response (HEK293) -1.82% | max response (HaCat [1]) -4.28% | max response (KB-3-1) -4.21% | max response (NIH3T3) 1.15% | Potency (MCC-13)
active: Potency (P93_24) 12.6 µM | Potency (W2) 7.57 µM

O=c1[nH]c2ccccc2n1CCCN1CCN(C(c2ccccc2)c2ccccc2)CC1
active: Potency (W2) 6.75 µM | Potency (HEK293) 16.8 µM
inactive: max response (CRL-7250) -27.4% | max response (HaCat [1]) -21.6% | max response (KB-3-1) 18.6% | max response (NIH3T3) -21.6% | Potency (MCC-13) | Potency (MCC-26)

CCCCCCCCCCCCCCCC(=O)OC(C)C
inactive: Potency (P93_24) | Potency (P94_40) | Potency (PAD) | Potency (PC15) | Potency (PC26) | Potency (PC49) | Potency (SC27B) | Potency (TAB109) | Potency (TAB113) | Potency (TAB165) | Potency (W2) | max response (CRL-7250) 3.48% | max response (HEK293) -10.5% | max response (HaCat [1]) -20.5% | max response (KB-3-1) 12.9% | outcome (NIH3T3) | Potency (MCC-13)

CCCCCCCCCCCCOCCO
inactive: max response (CRL-7250) -9.14% | max response (HEK293) -2.23% | max response (HaCat [1]) -12.4% | max response (NIH3T3) 1.59% | Potency (MCC-13)

[O-][n+]1ccccc1SSc1cccc[n+]1[O-]
active: Potency (P93_24) 1 µM | Potency (P94_40) 794 nM | Potency (PAD) 891 nM | Potency (PC15) 2.24 µM | Potency (PC26) 1.51 µM | Potency (PC49) 1.41 µM | Potency (SC27B) 891 nM | Potency (TAB109) 891 nM | Potency (TAB113) 891 nM | Potency (TAB165) 891 nM | Potency (W2) 0.757 µM | Potency (CRL-7250) 461 nM | Potency (HEK293) 0.411 µM | Potency (HaCat [1]) 731 nM | Potency (NIH3T3) 164 nM | Potency (MCC-13) 326 nM

Cc1ccc(C(=O)c2ccc(CC(=O)O)n2C)cc1
inactive: Potency (P93_24) | Potency (P94_40) | Potency (PAD) | Potency (PC15) | Potency (PC26) | Potency (PC49) | Potency (SC27B) | Potency (TAB109) | Potency (TAB113) | Potency (TAB165) | Potency (W2) | max response (CRL-7250) -1.54% | max response (HEK293) -2.23% | max response (HaCat [1]) 2.78% | max response (KB-3-1) -6.96% | max response (NIH3T3) 0.61% | Potency (MCC-13) | Potency (MCC-26)

CC(C)(C)c1nnc(NS(=O)(=O)c2ccc(N)cc2)s1
inactive: max response (CRL-7250) 2.87% | max response (HEK293) -1.6% | outcome (HaCat [1]) | max response (NIH3T3) -3.74% | outcome (HACAT [2]) | Potency (MCC-13)

COc1ccnc2c1CCCCC2S(=O)c1nc2ccccc2[nH]1 (stereo not given)
inactive: max response (CRL-7250) -8.92% | max response (HEK293) -19.1% | outcome (HaCat [1]) | max response (NIH3T3) -4.2% | outcome (HACAT [2]) | Potency (MCC-13)

CN1[C@@H]2CC[C@H]1CC(OC(=O)C(CO)c1ccccc1)C2 (stereo not given in full)
inactive: Potency (P93_24) | Potency (P94_40) | Potency (PAD) | Potency (PC15) | Potency (PC26) | Potency (PC49) | Potency (SC27B) | Potency (TAB109) | Potency (TAB113) | Potency (TAB165) | Potency (W2) | max response (CRL-7250) -9.68% | max response (HEK293) 2.75% | max response (HaCat [1]) -9.85% | max response (KB-3-1) -5.74% and -6.73% and 8.38% | max response (NIH3T3) 3.27%

COc1cc2c3cc1Oc1cc(ccc1O)C[C@@H]1c4c(cc(OC)c(O)c4Oc4ccc(cc4)C[C@@H]3N(C)CC2)CC[N+]1(C)C
inactive: Potency (P93_24) | Potency (P94_40) | Potency (PAD) | Potency (PC15) | Potency (PC26) | Potency (PC49) | Potency (SC27B) | Potency (TAB109) | Potency (TAB113) | Potency (TAB165) | Potency (W2) | max response (CRL-7250) 1.72% | outcome (HEK293) | max response (HaCat [1]) 1.8% | max response (KB-3-1) -2.77% | max response (NIH3T3) 4.48% | outcome (HEK293T) | Potency (MCC-13)

Cc1c(Nc2ncccc2C(=O)O)cccc1C(F)(F)F
inactive: Potency (P93_24) | Potency (P94_40) | Potency (PAD) | Potency (PC15) | Potency (PC26) | Potency (PC49) | Potency (SC27B) | Potency (TAB109) | Potency (TAB113) | Potency (TAB165) | Potency (W2) | max response (CRL-7250) -2.3% | max response (HEK293) -18.7% | max response (HaCat [1]) 1.65% | max response (KB-3-1) -9.8% | max response (NIH3T3) -21.5% | Potency (MCC-13)

CCOC(=O)c1ccccc1O
inactive: Potency (P93_24) | Potency (P94_40) | Potency (PAD) | Potency (PC15) | Potency (PC26) | Potency (PC49) | Potency (SC27B) | Potency (TAB109) | Potency (TAB113) | Potency (TAB165) | Potency (W2) | max response (CRL-7250) 3.39% | outcome (HEK293) | max response (HaCat [1]) -10.3% | max response (KB-3-1) -11.3% and -16.2% | max response (NIH3T3) -7.47% | outcome (HEK293T) | Potency (MCC-13)
